AmpC detergent – AmpC beta-lactamase inhibition with detergent present | P00811 | AmpC hydrolysis of nitrocefin, absorbance 480 nm, 0.01% Triton | Potency, µM (series often up to 114 µM), inactives show at the highest dose activity change, negative = inhibition, most hits filed as inhibitors | 370,000 compounds, 0.041% hits | AID 485294;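 also: 0% = no-compound wells and -100% = no-enzyme wells; nearly all actives have a fitted effect of over 25% in size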
Target sequence (P00811 whole entry, looked up): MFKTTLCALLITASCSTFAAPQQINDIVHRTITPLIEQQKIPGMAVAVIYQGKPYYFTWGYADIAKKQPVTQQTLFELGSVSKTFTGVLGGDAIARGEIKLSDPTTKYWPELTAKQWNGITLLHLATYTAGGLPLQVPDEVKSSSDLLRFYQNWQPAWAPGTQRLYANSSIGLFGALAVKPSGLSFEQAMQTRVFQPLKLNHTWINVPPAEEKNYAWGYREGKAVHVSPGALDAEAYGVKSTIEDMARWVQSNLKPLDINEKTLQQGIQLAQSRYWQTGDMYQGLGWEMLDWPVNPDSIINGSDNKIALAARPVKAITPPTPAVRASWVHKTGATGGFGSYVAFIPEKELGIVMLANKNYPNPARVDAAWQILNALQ
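AmpC (5.3 nM in the dispensed reagent) in 20 mM phosphate pH 7.0 with 0.01% (detergent screen) or 0.0001% Triton X-100 was preincubated with compounds for 15 min at room temperature. Nitrocefin was then added from an 800 uM solution, and hydrolysis was followed at 480 nm.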
AmpC no deterg – inhibitors of E. coli AmpC beta-lactamase without detergent | P00811 | AmpC nitrocefin hydrolysis, absorbance 480 nm, 0.0001% Triton | Potency, µM (highest dose often 57.1 µM), for inactives: at the top dose activity change, negative = inhibition, most hits filed as inhibitors | 330,000 compounds, 0.52% hits;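 also: plate controls were no compound for no effect and no enzyme for full effect; nearly all actives have a fitted effect of over 20% in size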
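20 mM phosphate pH 7.0 + 0.01% (detergent screen) or 0.0001% Triton X-100; 5.3 nM AmpC reagent; cpd preinc 15 min RT; nitrocefin (800 uM stock) to start; A480 q20 s × 4 min; Activity was normalised to no-enzyme and no-compound control wells.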
Sm TGR inh – blocks Schistosoma mansoni thioredoxin glutathione reductase | Potency, µM (highest dose often 114 µM), for the others: at the highest dose activity change, negative = inhibition, actives largely listed as inhibitors | Q962Y6 | 360,000 compounds, 3% hits | purified TGR, DTNB reduction, TNB absorbance 405 nm | AID 485364; also: nearly all actives have a fitted effect of over 60% in size
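TGR 20 nM + NADPH 100 uM (dispensed conc.), cpd preinc 15 min RT; start with NADPH (500 uM addition) then DTNB (15 mM addition). Kinetic TNB absorbance, 405 nm filter. Four-parameter Hill fit across titration.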
* = called active by the depositor. The list is not random: actives were taken first. Their share in the collection is about 3.3%. Calls follow the shape of the dose curve; as a rule, active = well fitted curve in the direction sought with a large enough effect; inconclusive = small, poorly fitted or top-dose-only effect, or another doubt; inactive = no such curve, though single readings can be large; an effect the other way counts as inactive or inconclusive. Unless noted, % is scaled to controls: 0 for no effect and ±100 for the full control effect; potency is read from the fitted curve at half-maximal effect.

Screening Cc1ccc(CNC(=O)c2ccc(Cn3nc(C)c(Cl)c3C)o2)cc1 returned AmpC detergent 3%, AmpC no deterg 59% and Sm TGR inh 25µM*.
For CCc1nc(N2CCN(C(=O)CCl)CC2)c2c3c(sc2n1)CC(C)CC3 (configuration not stated) the results were AmpC detergent 6%, AmpC no deterg 107% and Sm TGR inh 16µM*.
Screening Cc1ccc(S(=O)(=O)NNC(=O)c2cccs2)c(C)c1 returned AmpC detergent -7%, AmpC no deterg -18% and Sm TGR inh inconclusive.
Screening Cc1ccccc1-c1nc(CS(=O)CC(=O)NC2CC2)c(C)o1 (configuration not stated) returned AmpC detergent -5%, AmpC no deterg 1% and Sm TGR inh inconclusive.
For O=C1NC(=O)C(=Cc2ccc(Sc3ccccc3)o2)C(=O)N1 the results were AmpC detergent -2%, AmpC no deterg -24% and Sm TGR inh 50µM*.
For Cc1cccc(NC(=O)CSc2nc3n[nH]c(C)c3c(=N)n2-c2cccc(Cl)c2)c1 the results were AmpC detergent -6% and Sm TGR inh 1%.
Cc1cccc(-c2c3c(=O)n(C)c(=O)n(C)c3cn2-c2cc(N)c(Cl)cc2Cl)c1 was read as AmpC detergent 17% and Sm TGR inh 8%.
`COc1ccccc1N1CCN(C2CC(=O)N(c3ccc(Cl)cc3)C2=O)CC1` (configuration not stated) gave AmpC detergent -16%, AmpC no deterg 55% and Sm TGR inh -1%.
CC1Cc2nc(SCC(=O)N3CCN(c4ccccc4)CC3)n(C)c(=O)c2S1 (configuration not stated) was read as AmpC detergent inconclusive, AmpC no deterg 1.6µM* and Sm TGR inh -4%.
CCOc1ccc(N(C(=O)c2ccc(C)cc2)S(=O)(=O)c2ccc3c(c2)n(C)c(=O)n3C)cc1 was read as AmpC detergent -1% and Sm TGR inh 3%.
`O=Cc1cccc(Oc2ccc([N+](=O)[O-])cc2[N+](=O)[O-])c1` gave AmpC detergent inconclusive, AmpC no deterg -14% and Sm TGR inh 45µM*.
`COc1ccc(CNC(=O)CN2C(=O)NC(Cc3ccccc3)(c3ccccc3)C2=O)cc1OC` (configuration not stated) gave AmpC detergent inconclusive, AmpC no deterg 22% and Sm TGR inh -8%.
For Cc1ccc(C2NC(=O)c3c(sc(C)c3C)N2)c(O)c1 (configuration not stated) the results were AmpC detergent inconclusive, AmpC no deterg -37% and Sm TGR inh 25µM*.
For O=C(O)Cn1c(-c2cccs2)cc2cc(Cl)ccc21 the results were AmpC detergent 8% and Sm TGR inh -12%.
CCOC(=O)c1ccc(CC(=O)c2ccc(O)cc2O)o1 was read as AmpC detergent 2%, AmpC no deterg -29% and Sm TGR inh -22%.
`Cc1ccc(Cl)cc1N1CCN(C(=O)CCCn2c(=O)[nH]c3ccc(Br)cc3c2=O)CC1` gave AmpC detergent -4% and Sm TGR inh -3%.
`O=C(CNc1ccc(Cl)cc1)c1ccc(Br)cc1` gave AmpC detergent -13%, AmpC no deterg -28% and Sm TGR inh -3%.
For COc1cccc(CNC(=O)c2ccc3c(c2)N(Cc2ccc(F)cc2Cl)C(=O)c2ccccc2S3)c1 the results were AmpC detergent 10% and Sm TGR inh -5%.
For Nc1nonc1-c1nc2ccccc2n1CC(=O)N/N=C/c1ccc(-c2cccc(C(=O)O)c2)o1 the results were AmpC detergent -11%, AmpC no deterg -19% and Sm TGR inh 50µM*.
Screening CC(C)c1ccc(N2C(=O)NC(=O)/C(=C/c3cnc(-c4ccccc4)nc3)C2=O)cc1 returned AmpC detergent inconclusive, AmpC no deterg -22% and Sm TGR inh 3.5µM*.
For CC1CCc2[nH]c3ccc(C(=O)N(C)CC(=O)Nc4ccccc4Br)cc3c2C1 (configuration not stated) the results were AmpC detergent -1%, AmpC no deterg 28µM* and Sm TGR inh 0%.
`Cc1occc1C(=O)NCc1cccs1` gave AmpC detergent 1%, AmpC no deterg -20% and Sm TGR inh -16%.
Screening Cc1cc(O)c(C(c2ccccc2)N2CCCCC2)c(=O)n1Cc1ccco1 (configuration not stated) returned AmpC detergent 0% and Sm TGR inh 10µM*.
Screening CN(C)c1ccc(C(CNC(=O)c2ccccc2F)N2CCc3ccccc32)cc1 (configuration not stated) returned AmpC detergent 12% and Sm TGR inh -1%.
For Cc1cc(=O)[nH]c(SCC(=O)c2ccc(O)c(O)c2)n1 the results were AmpC detergent inconclusive, AmpC no deterg -22% and Sm TGR inh 18µM*.
Screening CCOC(=O)C1=C(CN2CCN(c3ccccc3F)CC2)NC(=O)NC1c1ccc(OC)cc1 (configuration not stated) returned AmpC detergent -4% and Sm TGR inh -2%.
Cc1ccc(N2CCN(C(=O)c3c(C)oc4nc(C)nc(N5CCCC5)c34)CC2)c(C)c1 was read as AmpC detergent 17% and Sm TGR inh 28%.
Screening Cc1[nH]c2ccccc2c1SCC(=O)N1CCCCC1 returned AmpC detergent -10%, AmpC no deterg -15% and Sm TGR inh 1%.
For COc1ccc(Cn2c(C(=O)O)c(CNCc3ccccc3F)c3ccc(OC)cc32)cc1 the results were AmpC detergent 4% and Sm TGR inh -2%.
Screening CCc1nc(Cl)c(C#N)c2c1CCCC2 returned AmpC detergent -5%, AmpC no deterg -19% and Sm TGR inh -3%.
`O=C(CSc1n[nH]c(-c2ccc(S(=O)(=O)N3CCCCC3)cc2)n1)Nc1nccs1` gave AmpC detergent inconclusive, AmpC no deterg 14µM* and Sm TGR inh 4%.
`Clc1ccc2nc(-c3ccc(Br)o3)c(Nc3ccc4c(c3)OCCO4)n2c1` gave AmpC detergent 1% and Sm TGR inh -18%.
`Cc1ccc2c(c1)c1c(c(=O)n(-c3cccc(Cl)c3)c(=O)n1CC(=O)N1CCCC1)n2C` gave AmpC detergent -3% and Sm TGR inh 7%.
`O=C(/C=C/c1ccco1)NC(=S)Nc1ccccc1` gave AmpC detergent inconclusive, AmpC no deterg -47% and Sm TGR inh inconclusive.
Screening Cc1ccc(-n2nc(C(=O)Nc3ccc(F)cc3F)c3c4ccccc4n(C)c3c2=O)cc1 returned AmpC detergent 2% and Sm TGR inh 2%.
Screening CCOc1ccc(C(=O)NC(=S)Nc2cccnc2)cc1[N+](=O)[O-] returned AmpC detergent 1%, AmpC no deterg -13% and Sm TGR inh inconclusive.
Screening Cc1ccc(OCC(=O)Nc2ccc3nn(-c4ccc(C)cc4)nc3c2)cc1 returned AmpC detergent 0% and Sm TGR inh 0%.
